Results taken from PubChem BioAssay AID893 (National Center for Advancing Translational Sciences (NCATS), 2007).
Values joined by “and” are separate entries in the source; they are usually repeats but may differ in a detail not shown here. Equal entries are not always repeated. About 5,700 (7.6%) of roughly 75,000 compounds were called active. Another 7% or so got no clear call; they are omitted. This is one part of a sample in which actives are shown more often than they occur. Values without a mark were called inactive. Calls come from the whole dose curve; as a rule, active = well fitted inhibition curve with a large enough effect; inconclusive = small, poorly fitted or top-dose-only effect; inactive = no such curve, though single readings can be large or run the other way.

The compounds below were run against 3-hydroxyacyl-CoA dehydrogenase type-2 (Homo sapiens) (UniProt Q99714) (assay: qHTS Assay for Inhibitors of HSD17B4, hydroxysteroid (17-beta) dehydrogenase 4). Conditions: recombinant HSD17B10, NADH fluorescence kinetic; series mostly up to 57.1 µM; activity change, negative = inhibition: at the top concentration.
Procedure, shortened: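 20 nM HADH2, pH 9.0 Tris/Tween; cpd preinc 15 min RT; start w/ 1 mM NAD+ + 90 uM b-hydroxybutyryl-CoA; kinetic fluor ex360/em450 q30s x 4 min; delta last-first.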
% is set by controls: 0 for no effect and ±100 for the full control effect; potency is the fitted concentration of half-maximal effect.
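Note: the protocol describes HADH2 (HSD17B10) and not the HSD17B4 of the title; nearly all actives have a fitted effect of over 70% in size.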

Row | SMILES | activity change, negative = inhibition | Potency
1 | CCCC(NS(=O)(=O)c1ccc(OC)cc1)C(=O)O (configuration not stated) | 13.1% | 
2 | Cc1ccc2cc(C#N)c(SCC(=O)NCC3CCCO3)nc2c1C (configuration not stated) | 12% | 
3 | CC(=O)NC1=NC(=O)CS1 | 9.12% | 
4 | C=CCn1c(SCc2cc(C(=O)OC)c(C)o2)nnc1-c1ccncc1 | -12.7% | 
5 | CO[C@H]1COC(=O)[C@@H](OCc2ccccc2)/C=C\[C@H](C)[C@@H](OC)COC(=O)[C@H](OCc2ccccc2)/C=C\[C@@H]1C | -0.999% [at 11.4 µM] | 
6 | CCc1c(C)nc2cc(-c3cccs3)[nH]n2c1=O |  | 31.6 µM (active)
7 | COC(=O)c1ccc(NC(=O)CSc2nnc(-c3ccncc3)n2C)cc1 | 3.29% | 
8 | CC1CCN(C(=O)CSc2ccc3nnc(-c4cccc(F)c4)n3n2)CC1 | -12.3% | 
9 | COc1ccccc1C(=O)NCCn1cc(SCC(=O)NCc2ccco2)c2ccccc21 | -14.1% | 
10 | O=C(C(Cc1ccccc1)n1cccc1)N1CCN(C2CCCCC2)CC1 (configuration not stated) | -2.66% | 
11 | COc1ccccc1N1CCN(C[C@@H]2CN3C(=O)N(C)c4ccccc4C3=N2)CC1 | -1.78% | 
12 | c1cncc(CNc2ccnc(-c3ccc4c(c3)OCO4)n2)c1 |  | 20 µM (active)
13 | COCCCNC(=O)c1c(F)c(F)c(F)c(F)c1F | -7.25% | 
14 | N[C@@H](C(=O)O)c1ccc(P(=O)(O)O)cc1 | -11.4% | 
15 | COc1ccc(OCCCC(=O)Nc2nnc(C3CCCO3)s2)cc1 (configuration not stated) | -0.481% | 
16 | O=C1CC(c2ccccc2)C(=O)N1c1cccc(O)c1 (configuration not stated) | 3.33% | 
17 | CCCc1[nH]nc2c1C(c1ccc(Br)s1)C(C#N)=C(N)O2 (configuration not stated) |  | 20 µM (active)
18 | COc1cccc(N2CCN(C3CC(=O)N(c4ccc(Cl)cc4)C3=O)CC2)c1 (configuration not stated) | -12.5% | 
19 | O=C(COC(=O)C12CC3CC(CC(C3)C1)C2)NCc1ccco1 | -13.9% | 
20 | COc1cccc2sc(Nc3nc(C)c(C(C)=O)s3)nc12 | -6.55% | 
21 | COC(=O)CSc1nc(C2CC2)nc2ccccc12 | 1.28% | 
22 | O=C(O)c1ccc(C(=O)O)c2c(C(=O)O)ccc(C(=O)O)c12 | -1.54% [at 11.4 µM] | 
23 | c1ccc(-c2[nH]ncc2-c2nc3ccccc3[nH]2)cc1 |  | 12.6 µM (active)

Row | SMILES | activity change, negative = inhibition | Potency
24 | CCN(CC)S(=O)(=O)c1cc(C(=O)Nc2ccccn2)ccc1C | 4.29% | 
25 | CC[C@@H]1Cc2cc(O)ccc2C2=C1c1ccc(O)cc1C[C@H]2CC |  | 25.1 µM (active)
26 | COc1ccc(CCn2c(-c3ccco3)nc3nc4ccccc4nc32)cc1OC | -12.8% | 
27 | Cc1cccc(CNc2ccnc(-c3cccnc3)n2)c1 | -10.9% | 
28 | Cc1c(NC(=O)C(C)OC(=O)c2cc3c4ccccc4n(C)c3s2)c(=O)n(-c2ccccc2)n1C (configuration not stated) |  | 3.98 µM (active)
29 | COc1ccccc1CNc1ncnc2ccc(-c3ccc4c(c3)OCO4)cc12 |  | 31.6 µM (active)
30 | CC(C(=O)N1CCOCC1)N1c2cccc3cccc(c23)S1(=O)=O (configuration not stated) |  | 31.6 µM (active)
31 | C/C(Cl)=C\Cn1c(Nc2cccc(C)c2)nc2c1c(=O)n(C)c(=O)n2C | 10.6% | 
32 | COc1ccc(CC(=O)Nc2ccc(-c3nnc(-c4ccccc4)o3)cc2)cc1 |  | 12.6 µM (active)
33 | Cc1cc(C)nc(NC(=O)Nc2ccccc2C(F)(F)F)n1 | -1.71% | 
34 | COCCn1c(=O)c(-c2ccccc2)nc2cnc(N3CCOCC3)nc21 |  | 20 µM (active)
35 | c1ccc(CCC2=NCCn3cccc32)cc1 | 4.34% | 
36 | CCCCN(C)C(=O)C1CCN(Cc2ccccn2)CC1 | 5.92% | 
37 | C[C@@H]1O[C@@H](OC[C@H]2O[C@@H](Oc3c(-c4cccc(O)c4O)oc4cc(O)cc(O)c4c3=O)[C@H](O)[C@@H](O)[C@@H]2O)[C@H](O)[C@H](O)[C@H]1O | -17.4% | 
38 | O=C(CCSCCc1ccccn1)Nc1nccs1 | -2.41% | 
39 | CCCc1nc2c(C)cc(-c3nc4ccccc4n3C)cc2n1Cc1ccc(-c2ccccc2C(=O)O)cc1 |  | 31.6 µM (active)
40 | CC(C)=CCC/C(C)=C/CO/N=C1/C[C@@H](O)[C@@H](O)[C@@H]2[C@@H]3C(=O)N(C(C)(C)C)C(=O)[C@H]3CC[C@H]12 | 0.507% [at 11.4 µM] | 
41 | CCN(CCCCOC(=O)c1ccc(OC)c(OC)c1)C(C)Cc1ccc(OC)cc1 (configuration not stated) | -2.4% | 
42 | O=C(NCc1ccc2c(c1)OCO2)c1ccc2c(c1)C(=O)N(CC1CCCO1)C2=O (configuration not stated) | 4.35% | 
43 | COC(=O)CCNc1ccc2c(c1)OCCO2 | -2.43% | 
44 | CC(C)n1c(C(O)c2ccccc2)nc2ccccc21 (configuration not stated) | 12.2% | 
45 | CO[C@H]1COC(=O)[C@H](Cc2ccccc2)NC(=O)C/C=C\[C@@H](C)[C@H](OC)COC(=O)C/C=C\[C@@H]1C | -5.43% [at 11.4 µM] | 
46 | CO[C@@H]1COC(=O)[C@H](Cc2ccccc2)NC(=O)C/C=C\[C@@H](C)[C@H](OC)COC(=O)[C@@H](C)NC(=O)C/C=C\[C@H]1C | 5.16% [at 11.4 µM] and 0.0428% [at 11.4 µM] | 

Row | SMILES | activity change, negative = inhibition | Potency
47 | CCOC(=O)N1CCN(Cc2nc3c(c(=O)n(C)c(=O)n3C)n2Cc2ccccc2)CC1 | 12.7% | 
48 | CN(C(=O)COc1nnc(-c2cccs2)c(-c2cccs2)n1)c1ccccc1 | -8.5% | 
49 | CC(=NCC1CCCO1)c1c(O)[nH]c(=O)[nH]c1=O (configuration not stated) | 1.09% | 
50 | CC(=O)NCCc1ccc(S(=O)(=O)N(C)C2CCS(=O)(=O)C2)cc1 (configuration not stated) | -5.85% | 
51 | COCCNC(=O)COc1ccc(C)c(C)c1 | 9.62% | 
52 | Nc1c(C(=O)NCc2ccccc2)nnn1Cc1cccc(Cl)c1 | 8.84% | 
53 | Cc1nc2ccc(NC(=O)N3CCC(c4ccccc4)C3)cc2nc1C (configuration not stated) |  | 25.1 µM (active)
54 | O=C(OCC(=O)c1cccs1)C1=COCCO1 | 8.65% | 
55 | Nc1nc2[nH]c(=O)c(=O)[nH]c2c(=O)[nH]1 | -3.46% | 
56 | O=C(O)C1CCN(S(=O)(=O)N2CCOCC2)CC1 | 12.1% | 
57 | Cc1ccc(Oc2nc3ccccc3n3c(C)nnc23)cc1 | 8.54% | 
58 | O=C1c2ccccc2-c2ncnc3c(N4CCOCC4)cc(N4CCOCC4)c1c23 | 0.627% | 
59 | COc1ccc(C(=O)N2CCC3(CC2)CCN(c2ccccn2)CC3)cc1 |  | 25.1 µM (active)
60 | O=C(Oc1cc(OC(=O)c2ccccc2)c2c(c1)OC(c1ccc(OC(=O)c3ccccc3)c(OC(=O)c3ccccc3)c1)[C@@H](OC(=O)c1ccccc1)C2)c1ccccc1 (some centres not stated) | -0.411% | 
61 | COc1ccc(N2C(=O)c3cccc4cccc(c34)C2=O)nn1 |  | 31.6 µM (active)
62 | CC(=O)Oc1cccc(N2C(=O)C3CC=C(Cl)CC3C2=O)c1 (configuration not stated) | 5.42% | 
63 | CCOC(=O)CSc1nc2c(c(=O)n(C)c(=O)n2C)n1Cc1ccccc1F | 3.77% | 
64 | CC(C)(C)NC(=O)NC(=O)COC(=O)Cn1c(C(F)(F)F)nc2ccccc21 | 6.12% | 
65 | CCOc1cccc(C(=O)Nc2cccnc2)c1 | 8.63% | 
66 | COc1ccccc1CNc1ncnc2ccc(-c3c(C)noc3C)cc12 | -0.171% | 
67 | Cc1csc(-c2nc3ccccc3n2C)n1 |  | 31.6 µM (active)
